Laboratory results: PubChem BioAssay (EPA / NIEHS)
The source made the active and inactive calls. Rule for the calls: active = hit-call score of the fitted dose curve at least 0.9, where 1 is the maximum; inactive = score below 0.9.

What was measured:
Settings in all cases: mRNA level, 48 h; actives raise or lower the signal
[1] = read-out: JUN Transcription Factor, JUN (gene 3725); test: LTEA_HepaRG_JUN: Life Technologies and Expression Analysis (LTEA) Assay for JUN Transcription Factor using HepaRG (AID 2283513)
Procedure, shortened: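 Differentiated HepaRG cells were exposed to chemicals for 48 h in serum-free induction medium, 8 concentrations from 100 uM in half-log steps, 0.5% DMSO vehicle, in duplicate. JUN mRNA was quantified by TaqMan qRT-PCR, normalized to ACTB, GAPDH, POLR2A.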

[2] = read-out: Lipase C (LIPC), LIPC (gene 3990); test: LTEA_HepaRG_LIPC: Life Technologies and Expression Analysis (LTEA) Assay for Lipase C (LIPC) using HepaRG (AID 2283514)
Procedure, shortened: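 Differentiated human HepaRG cells in serum-free induction medium were exposed in duplicate for 48 h to eight concentrations (top 100 uM, half-log steps, 0.5% DMSO). LIPC mRNA was quantified by TaqMan qRT-PCR, normalized to ACTB, GAPDH and POLR2A, with bidirectional fitting versus DMSO.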

[3] = read-out: Lipoprotein lipase (LPL), LPL (gene 4023); test: LTEA_HepaRG_LPL: Life Technologies and Expression Analysis (LTEA) Assay for Lipoprotein lipase (LPL) using HepaRG (AID 2283515)
Procedure, shortened: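 Differentiated human HepaRG cells in serum-free induction medium were exposed in duplicate for 48 h to eight half-log concentrations (top 100 uM) in 0.5% DMSO. LPL mRNA was quantified by TaqMan qRT-PCR, normalized to ACTB, GAPDH and POLR2A.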

[4] = read-out: MicroRNA 122 (MIR122), gene 406906; test: LTEA_HepaRG_MIR122: Life Technologies and Expression Analysis (LTEA) Assay for MicroRNA 122 (MIR122) using HepaRG (AID 2283516); note: the transcript read is the microRNA miR-122
Procedure, shortened: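 Differentiated human HepaRG cells were exposed 48 h in serum-free induction medium to eight half-log concentrations (top 100 uM, 0.5% DMSO). Transcript level was measured by TaqMan qRT-PCR, normalized to ACTB, GAPDH and POLR2A, and fitted bidirectionally versus DMSO.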

[5] = read-out: matrix metalloproteinase-10 (MMP10), MMP10 (gene 4319); test: LTEA_HepaRG_MMP10: Life Technologies and Expression Analysis (LTEA) Assay for matrix metalloproteinase-10 (MMP10) using HepaRG (AID 2283517)
Procedure, shortened: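 HepaRG, collagen I, ~100,000 cells/well; serum-free induction medium; 48 h exposure, duplicate, 8-pt half-log to 100 uM, 0.5% DMSO. Readout: TaqMan qRT-PCR, normalized to ACTB/GAPDH/POLR2A; bidirectional fit vs DMSO.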

MYC, MYC (gene 4609) = test: LTEA_HepaRG_MYC: Life Technologies and Expression Analysis (LTEA) Assay for MYC using HepaRG (AID 2283518)
Procedure, shortened: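 Expression changes were scored by TaqMan qRT-PCR with ACTB, GAPDH and POLR2A normalization. Cultures in serum-free induction medium received duplicate 8-point concentration series, highest 100 uM, for 48 h; DMSO (0.5%) served as baseline.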

[6] = read-out: Paternally Expressed 10 (PEG10), PEG10 (gene 23089); test: LTEA_HepaRG_PEG10: Life Technologies and Expression Analysis (LTEA) Assay for Paternally Expressed 10 (PEG10) using HepaRG (AID 2283520)
Procedure, shortened: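 Differentiated HepaRG cells, plated 48 h then switched to serum-free induction medium, were exposed in duplicate for 48 h to eight half-log concentrations topping at 100 uM in 0.5% DMSO. PEG10 mRNA was quantified by TaqMan qRT-PCR, normalised to ACTB, GAPDH and POLR2A.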

[7] = read-out: Protein phosphatase 2A (PPP2R4), PTPA (gene 5524); test: LTEA_HepaRG_PPP2R4: Life Technologies and Expression Analysis (LTEA) Assay for Protein phosphatase 2A (PPP2R4) using HepaRG (AID 2283522)
Procedure, shortened: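 Differentiated HepaRG cells in serum-free induction medium were exposed in duplicate for 48 h to eight concentrations, top 100 uM with half-log dilutions, in 0.5% DMSO. PPP2R4 mRNA was quantified by TaqMan qRT-PCR, normalized to ACTB, GAPDH and POLR2A.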

[8] = read-out: Phosphatase and tensin (PTEN), PTEN (gene 5728); test: LTEA_HepaRG_PTEN: Life Technologies and Expression Analysis (LTEA) Assay for Phosphatase and tensin (PTEN) using HepaRG (AID 2283523)
Procedure, shortened: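 Differentiated human HepaRG cells, plated 48 h then switched to serum-free induction medium, were exposed in duplicate for 48 h to eight half-log concentrations up to 100 uM in 0.5% DMSO. PTEN mRNA measured by TaqMan qRT-PCR, normalized to ACTB/GAPDH/POLR2A, bidirectional fit versus DMSO.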

[9] = read-out: solute carrier (SLC22A1), SLC22A1 (gene 6580); test: LTEA_HepaRG_SLC22A1: Life Technologies and Expression Analysis (LTEA) Assay for solute carrier (SLC22A1) using HepaRG (AID 2283524)
Procedure, shortened: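 Human HepaRG cells were plated 48 h, switched to serum-free induction medium, then exposed in duplicate for 48 h to 8-point half-log series from 100 uM in 0.5% DMSO. SLC22A1 mRNA measured by qRT-PCR, normalized to ACTB/GAPDH/POLR2A, fitted bidirectionally versus DMSO.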

[10] = read-out: Pyruvate Dehydrogenase Kinase 4 (PDK4), PDK4 (gene 5166); test: LTEA_HepaRG_PDK4: Life Technologies and Expression Analysis (LTEA) Assay for Pyruvate Dehydrogenase Kinase 4 (PDK4) using HepaRG (AID 2283525)
Procedure, shortened: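 Differentiated human HepaRG cells, pre-cultured 48 h, were exposed in duplicate for 48 h in serum-free induction medium to eight half-log concentrations up to 100 uM in 0.5% DMSO. PDK4 mRNA was quantified by qRT-PCR, normalized to ACTB, GAPDH and POLR2A, bidirectional fitting versus DMSO.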

[11] = read-out: NAD(P)H dehydrogenase [quinone] 1 (NQO1), NQO1 (gene 1728); test: LTEA_HepaRG_NQO1: Life Technologies and Expression Analysis (LTEA) Assay for NAD(P)H dehydrogenase [quinone] 1 (NQO1) using HepaRG (AID 2283526)
Procedure, shortened: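 Differentiated HepaRG cells, plated 48 h and then switched to serum-free induction medium, were exposed in duplicate for 48 h to 8-point half-log concentrations up to 100 uM in 0.5% DMSO. mRNA measured by qRT-PCR, normalized to ACTB, GAPDH, POLR2A; bidirectional fit versus DMSO.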

[12] = read-out: Nuclear factor erythroid 2-related factor 2 (Homo sapiens) (UniProt Q16236); test: LTEA_HepaRG_NFE2L2: Life Technologies and Expression Analysis (LTEA) Assay for Nuclear factor erythroid 2-related factor 2 (NFE2L2) Transcription Factor using HepaRG (AID 2283527);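 note: TaqMan qRT-PCR transcript level normalised to ACTB GAPDH and POLR2A housekeeping genes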
Procedure, shortened: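 Differentiated human HepaRG cells in serum-free induction medium were exposed for 48 h to eight concentrations (top 100 uM, half-log dilutions, 0.5% DMSO), in duplicate. NFE2L2 mRNA was quantified by TaqMan qRT-PCR, normalized to ACTB, GAPDH and POLR2A, with bidirectional fitting versus DMSO.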

[13] = read-out: succinate dehydrogenase complex iron sulfur subunit B (SDHB), SDHB (gene 6390); test: LTEA_HepaRG_SDHB: Life Technologies and Expression Analysis (LTEA) Assay for succinate dehydrogenase complex iron sulfur subunit B (SDHB) using HepaRG (AID 2283528)
Procedure, shortened: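 A human HepaRG culture in serum-free induction medium received test chemicals for 48 h over an eight-point range capped at 100 uM. SDHB expression change was quantified by qRT-PCR.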

[14] = read-out: Signal transducer and activator of transcription 3 (Homo sapiens) (UniProt P40763); test: LTEA_HepaRG_STAT3: Life Technologies and Expression Analysis (LTEA) Assay for Signal transducer and activator of transcription (STAT3) using HepaRG (AID 2283529)
Procedure, shortened: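 Differentiated human HepaRG cells in serum-free induction medium were exposed in duplicate for 48 h to eight half-log concentrations up to 100 uM in 0.5% DMSO. STAT3 mRNA was quantified by TaqMan qRT-PCR, normalized to ACTB, GAPDH and POLR2A, and fitted bidirectionally against DMSO.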

[15] = read-out: solute carrier (SLCO1B1), SLCO1B1 (gene 10599); test: LTEA_HepaRG_SLCO1B1: Life Technologies and Expression Analysis (LTEA) Assay for solute carrier (SLCO1B1) using HepaRG (AID 2283530)
Procedure, shortened: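 Human HepaRG cultures treated for 48 h with an eight-concentration half-log series topping at 100 uM; SLCO1B1 measured by qRT-PCR and fitted bidirectionally relative to DMSO.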

[16] = read-out: Transforming Growth Factor (TGFA), TGFA (gene 7039); test: LTEA_HepaRG_TGFA: Life Technologies and Expression Analysis (LTEA) Assay for Transforming Growth Factor (TGFA) using HepaRG (AID 2283532)
Procedure, shortened: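 Differentiated human HepaRG cells, plated 48 h then switched to serum-free induction medium, were exposed in duplicate for 48 h to 8-point half-log series from 100 uM in 0.5% DMSO. TGFA mRNA measured by qRT-PCR, normalized to ACTB/GAPDH/POLR2A, bidirectional fit versus DMSO.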

[17] = read-out: sulfotransferase 2A1 (SULT2A1), SULT2A1 (gene 6822); test: LTEA_HepaRG_SULT2A1: Life Technologies and Expression Analysis (LTEA) Assay for sulfotransferase 2A1 (SULT2A1) using HepaRG (AID 2283531)
Procedure, shortened: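 Gene-expression endpoint in a human liver cell line: SULT2A1 mRNA change after 48 h chemical treatment, curves fitted in both directions relative to 0.5% DMSO vehicle. Concentrations spanned eight half-log steps from 100 uM.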

Measured: outcome

Sequence of Signal transducer and activator of transcription 3 (Homo sapiens) (P40763 whole entry, looked up): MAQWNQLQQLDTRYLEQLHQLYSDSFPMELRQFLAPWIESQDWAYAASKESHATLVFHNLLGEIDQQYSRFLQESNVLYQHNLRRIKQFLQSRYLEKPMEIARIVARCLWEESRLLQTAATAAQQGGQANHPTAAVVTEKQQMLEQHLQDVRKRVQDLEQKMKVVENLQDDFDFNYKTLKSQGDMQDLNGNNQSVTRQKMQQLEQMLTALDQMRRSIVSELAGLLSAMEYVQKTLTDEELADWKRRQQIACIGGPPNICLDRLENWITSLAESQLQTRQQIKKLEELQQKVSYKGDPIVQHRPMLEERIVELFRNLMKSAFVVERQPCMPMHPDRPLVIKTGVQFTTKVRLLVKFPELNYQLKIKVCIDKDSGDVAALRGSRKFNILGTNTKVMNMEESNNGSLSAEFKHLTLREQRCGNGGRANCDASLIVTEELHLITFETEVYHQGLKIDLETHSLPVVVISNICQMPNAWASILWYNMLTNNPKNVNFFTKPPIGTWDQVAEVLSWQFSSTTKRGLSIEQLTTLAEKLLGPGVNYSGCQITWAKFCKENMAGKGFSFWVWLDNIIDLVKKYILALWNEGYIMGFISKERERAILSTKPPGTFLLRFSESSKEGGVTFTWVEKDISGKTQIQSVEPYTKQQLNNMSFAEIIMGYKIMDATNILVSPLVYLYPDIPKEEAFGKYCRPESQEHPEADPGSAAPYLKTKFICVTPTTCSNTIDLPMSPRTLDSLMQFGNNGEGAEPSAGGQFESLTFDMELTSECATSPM
Sequence of Nuclear factor erythroid 2-related factor 2 (Homo sapiens) (Q16236 whole entry, looked up): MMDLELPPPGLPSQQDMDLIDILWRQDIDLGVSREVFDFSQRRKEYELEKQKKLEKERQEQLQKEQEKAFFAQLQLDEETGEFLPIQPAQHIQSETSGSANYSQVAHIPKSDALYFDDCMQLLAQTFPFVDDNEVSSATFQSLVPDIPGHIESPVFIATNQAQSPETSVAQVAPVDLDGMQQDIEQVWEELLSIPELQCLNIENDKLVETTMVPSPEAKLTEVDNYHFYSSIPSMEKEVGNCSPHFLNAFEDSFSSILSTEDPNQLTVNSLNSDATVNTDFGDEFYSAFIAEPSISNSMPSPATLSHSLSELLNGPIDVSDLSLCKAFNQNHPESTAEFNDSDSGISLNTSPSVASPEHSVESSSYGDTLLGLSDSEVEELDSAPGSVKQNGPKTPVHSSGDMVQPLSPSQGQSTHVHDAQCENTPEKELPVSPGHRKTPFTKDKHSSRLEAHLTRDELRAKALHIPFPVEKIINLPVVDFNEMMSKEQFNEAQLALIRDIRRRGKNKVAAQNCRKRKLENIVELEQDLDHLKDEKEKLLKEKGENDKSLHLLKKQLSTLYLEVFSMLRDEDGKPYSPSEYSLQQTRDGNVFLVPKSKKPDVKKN

CCCC(=O)OCC
not listed: [17]
inactive: all other assays above

CC/C(=C\C(=N/O)C(N)=O)C(C)[N+](=O)[O-] (stereo not drawn)
inactive: all assays above

Cc1ccc(C)c(O)c1
inactive: all assays above
